Shown are actives, neighbours in structure and some others; about 21% of the full set was active somewhere.
Shiga toxin inh – A qHTS for Small Molecule Inhibitors of Shiga Toxin; Vero cells, Shiga toxin protein synthesis inhibition reporter; inhibition, % at 38.7 µM; 9.2% of 290,000 active; AID 2315, 2010; in the data active = inhibition mostly above about 28%, no sharp cut-off; inactive = mostly below about 43%; note: 0% is about no effect
Pf growth 48h – Primary qHTS for delayed death inhibitors of the malarial parasite plastid, 48 hour incubation; P. falciparum luciferase growth in erythrocytes, 48 h; Potency, µM (highest dose often 28.7 µM), for the others: at the top dose activity change, negative = inhibition, hits mostly inhibitors; 5.9% of 310,000 active; AID 504832, 2011; note: potency is the fitted concentration of half-maximal effect; % is set by controls: 0 for no effect and ±100 for the full control effect
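First compound was added to culture medium, then infected red cells at 0.1% parasitemia and 2% hematocrit (final). After incubation at 37 C under 5% CO2, luciferase detection reagent was dispensed and light output recorded.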
CHX counter – Cycloheximide Counterscreen for Small Molecule Inhibitors of Shiga Toxin. max response, %. AID 2314, 2010. 12% of 300,000 active. cell reporter, cycloheximide protein synthesis inhibition counterscreen; in the data active = max response mostly above about 13%, no sharp cut-off; inactive = mostly below about 14%; note: read at 38.3 µM for the half of the compounds with a filed dose; 0% is about no effect
Pf growth 96h – Primary qHTS for delayed death inhibitors of the malarial parasite plastid, 96 hour incubation | P. falciparum luciferase reporter growth, 96 h | Potency, µM (doses to about 28.7 µM), inactives show top-dose activity change, negative = inhibition, hits mostly inhibitors | 6.9% of 320,000 active | AID 504834, 2011; note: potency is the fitted concentration of half-maximal effect; % is set by controls: 0 for no effect and ±100 for the full control effect
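96 h incubation, 37 C, 5% CO2, of luciferase-reporter P. falciparum-infected RBCs (2% hematocrit, 0.05% parasitemia final) with test compounds; endpoint luminescence.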
An asterisk follows results filed as active. Unless noted, calls come from the whole dose curve; as a rule, active = well fitted inhibition curve with a large enough effect; inconclusive = small, poorly fitted or top-dose-only effect, or another doubt; inactive = no such curve, though single readings can be large or run the other way.

`Cc1ccc(-n2ncc3c(=O)n(CC(N)=O)cnc32)cc1C` gave Shiga toxin inh 17, Pf growth 48h 28%, CHX counter 7 and Pf growth 96h inconclusive.
For Cc1nn2c(-c3cccc(NC(=O)CSc4nc5ccccc5o4)c3)nnc2c2ccccc12 the results were Shiga toxin inh 18, Pf growth 48h inconclusive, CHX counter 14* and Pf growth 96h 7%.
Screening CCOc1ccccc1NC(=O)COC(=O)CCOc1cc(C)ccc1C returned Pf growth 48h -17% and Pf growth 96h 12%.
For CCCCNc1c(N)n(CC(C)C)c(=O)[nH]c1=O the results were Shiga toxin inh 3, Pf growth 48h 15µM*, CHX counter -3 and Pf growth 96h 5%.
`CCOC(=O)C1CCN(S(=O)(=O)c2cc(C(=O)OC)n(C)c2)CC1` gave Shiga toxin inh -7, Pf growth 48h 25%, CHX counter 1 and Pf growth 96h 118%.
`Cc1nc2ccc(S(=O)(=O)N(C)CC(=O)NCc3ccc(N(C)C)cc3)cc2s1` gave Shiga toxin inh 10, Pf growth 48h inconclusive, CHX counter 8 and Pf growth 96h -11%.
`COc1ccc(OC2C(=O)N(c3ccc(C)c(C)c3)C2c2ccc(OC)c(OC)c2)cc1` (stereo not drawn) gave Shiga toxin inh -16, Pf growth 48h 9.3µM*, CHX counter -3 and Pf growth 96h inconclusive.
For COc1ccc(C(=O)CSc2nc3cccnc3n2C)cc1 the results were Shiga toxin inh 7, Pf growth 48h 10%, CHX counter 5 and Pf growth 96h 3.7µM*.
For O=C(Nc1ccccc1)c1cc2ccc3ccccc3c2s1 the results were Shiga toxin inh 92*, Pf growth 48h -3%, CHX counter 47* and Pf growth 96h -8%.
For CC(C)N(CCO)C(=O)CCc1nnc(Cc2cccc(C(F)(F)F)c2)o1 the results were Shiga toxin inh 52, Pf growth 48h 19%, CHX counter 19* and Pf growth 96h inconclusive.
For Cc1ccc(OCC(=O)NC2CCCCCC2)cc1C the results were Shiga toxin inh 42, Pf growth 48h 30%, CHX counter 25* and Pf growth 96h 10µM*.
Screening C=CCN(c1ccc(F)cc1)S(=O)(=O)c1cc(C(=O)NC2CCC(O)CC2)ccc1Cl (stereo not drawn) returned Pf growth 48h inconclusive and Pf growth 96h 5.2µM*.
For O=C(O)Cc1sc(NC2CCCCC2)nc1-c1ccc(Cl)cc1 the results were Shiga toxin inh 42*, Pf growth 48h -23%, CHX counter 54* and Pf growth 96h inconclusive.
Screening CC(=O)Nc1c(I)c(C(=O)O)c(I)c(N(C)C(C)=O)c1I returned Pf growth 48h -24% and Pf growth 96h -24%.
Screening COC(=O)C1CCCCN1C(=O)CCc1nnc(CCc2c[nH]c3ccccc23)o1 (stereo not drawn) returned Shiga toxin inh 40, Pf growth 48h inconclusive, CHX counter -2 and Pf growth 96h inconclusive.
For O=C(Nc1ccc2oc(-c3ccccc3)nc2c1)c1cc(-n2cnnc2)ccc1Cl the results were Shiga toxin inh 84*, Pf growth 48h -24%, CHX counter 28* and Pf growth 96h -26%.
Screening CCOc1ccc(NC(=O)COC(=O)C2(C)CC2(Cl)Cl)c([N+](=O)[O-])c1 (stereo not drawn) returned Shiga toxin inh 45*, Pf growth 48h inconclusive, CHX counter 18* and Pf growth 96h inconclusive.
CC(=O)c1ccc(N(C(=O)Cc2c[nH]c3ccccc23)C(C(=O)NC2CCCCC2)c2cccs2)cc1 (stereo not drawn) was read as Shiga toxin inh 30, Pf growth 48h 3.7µM*, CHX counter 36 and Pf growth 96h 29%.
Screening CC(C)CCN1CCN(Cc2cnc(N3CCCC3)s2)CC1CCO (stereo not drawn) returned Shiga toxin inh -4, Pf growth 48h -6%, CHX counter -1 and Pf growth 96h inconclusive.
For COc1ccc(S(=O)(=O)N2CCCCCC2)cc1C(=O)Nc1cc(C)ccn1 the results were Pf growth 48h 9.3µM* and Pf growth 96h 10µM*.
`O=C(NC1CCSc2ccccc21)c1cc(S(=O)(=O)N2CCOCC2)ccc1Cl` (stereo not drawn) gave Pf growth 48h inconclusive and Pf growth 96h -8%.
`CC(=O)c1ccc(OCc2cc(C(=O)N3CC[C@@H]4CCCC[C@H]4C3)no2)cc1` gave Shiga toxin inh 104*, Pf growth 48h 0%, CHX counter 75* and Pf growth 96h 17%.
Screening COc1ccccc1NC(=O)C(=O)N/N=C/c1cccs1 returned Shiga toxin inh 99*, Pf growth 48h 90%, CHX counter 38* and Pf growth 96h -1%.
`Cc1cccc(NC(=O)c2cc(S(=O)(=O)N3CCCCC3)ccc2Cl)n1` gave Pf growth 48h 9.3µM* and Pf growth 96h inconclusive.

Screening data as filed in PubChem BioAssay.
